# Screens: PubChem BioAssay, National Center for Advancing Translational Sciences (NCATS)
# Rab9 prom act = activators of Rab9 promoter. Huh7 Rab9 promoter-luciferase reporter, luminescence, 24 h. 320,000 compounds, 2.8% hits. Potency, µM (doses to about 9.22 µM), hits mostly activators; also: nearly all actives have a fitted effect of over 60% in size
#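 Stable Rab9-luc Huh7, 1500 cells/well, 2 h settle; cmpd in DMSO, 24 h, 37 °C/5% CO2; luciferase reagent 10 min RT; luminescence.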
# SMN2 splice up = enhancers of SMN2 splice variant expression; HEK293 SMN2-luciferase splicing reporter, luminescence, 30-36 h; Potency, µM (series often up to 46.1 µM), actives largely listed as activators; 210,000 compounds, 2.8% hits; AID 1458; also: nearly all actives have a fitted effect of over 55% in size
#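 qHTS luciferase splicing reporter: luminescence rises when SMN2 exon 7 is included in transfected HEK293 cells. Compound exposure lasted 30-36 h at 37C, with 4.5 mM final sodium butyrate as control, followed by a ONE-Glo read.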
# FLuc counter = inhibits or activates purified firefly luciferase, miR-21 counter-screen; P08659; purified FLuc, Km substrates, luminescence inhibition; Potency, µM (titrated, usually from 57.5 µM), hits mostly inhibitors; 360,000 compounds, 6.9% hits; AID 588342; also: nearly all actives have a fitted effect of over 55% in size
# Target sequence (P08659 whole entry, looked up): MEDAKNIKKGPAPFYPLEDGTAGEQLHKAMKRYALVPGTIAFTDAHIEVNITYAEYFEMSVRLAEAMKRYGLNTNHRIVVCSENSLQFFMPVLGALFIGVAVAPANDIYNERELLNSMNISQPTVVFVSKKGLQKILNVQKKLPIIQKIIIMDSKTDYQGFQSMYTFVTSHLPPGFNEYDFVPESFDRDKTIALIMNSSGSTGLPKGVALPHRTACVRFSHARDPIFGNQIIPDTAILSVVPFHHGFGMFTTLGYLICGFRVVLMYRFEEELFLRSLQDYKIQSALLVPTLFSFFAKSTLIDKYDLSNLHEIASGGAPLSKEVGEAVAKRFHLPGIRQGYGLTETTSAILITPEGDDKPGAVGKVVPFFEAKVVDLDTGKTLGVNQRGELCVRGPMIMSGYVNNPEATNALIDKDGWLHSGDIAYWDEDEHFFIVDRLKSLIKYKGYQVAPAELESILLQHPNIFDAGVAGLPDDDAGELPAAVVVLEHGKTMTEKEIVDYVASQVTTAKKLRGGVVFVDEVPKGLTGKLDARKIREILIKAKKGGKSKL
#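 Purified P. pyralis luciferase (10nM final) with 10uM D-luciferin and 10uM ATP (Km levels) in 50mM Tris acetate pH 7.5, 10mM Mg acetate, 0.01% Tween-20, 0.05% BSA; qHTS 6-point titration, ~60 µM downward; luminescence read.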
# ELG1 genotoxic = inducers of genotoxicity in HEK293T ELG1-luciferase cells. HEK293T ELG1-luciferase reporter, luminescence, 16 h. Potency, µM (titrated, usually from 46 µM), hits mostly activators. 330,000 compounds, 1.3% hits; also: nearly all actives have a fitted effect of over 60% in size
#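 Reporter readout depends on ELG1 protein level, which increases with genetic stress. After 16 hr compound exposure at 37 °C, luciferase activity was quantified using ONE-Glo.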
# NPC1 promoter act = NPC1 promoter activation | Potency, µM (series often up to 9.22 µM), actives largely listed as activators | 320,000 compounds, 2.4% hits | Huh7 NPC1 promoter luciferase reporter, 24 h | AID 485313; also: nearly all actives have a fitted effect of over 60% in size
#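 In 1536-well qHTS, Huh7 cells harboring an NPC1 promoter–luciferase construct received compound for 24 h; activation was quantified by luminescence following luciferase reagent addition.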
# KinaseGlo FLuc = blocks Kinase-Glo luciferase, a counter-screen artifact; Kinase-Glo luciferase, ATP luminescence, 8 min; Potency, µM (series often up to 38.3 µM), actives largely listed as inhibitors; 200,000 compounds, 0.28% hits; also: nearly all actives have a fitted effect of over 60% in size
#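 Light output from Kinase-Glo luciferase with luciferin and 10 uM ATP in 50 mM imidazole pH 7.2, KCl, MgCl2, Tween 20, BSA; compound pin-delivered, 8-min ambient incubation, then luminescence read.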
# Numbers stand for hits; . = inactive; ? = inconclusive; / = no result shown; ! = not confirmed by another sample; [ ] = another dose, or the depositor's remark. Hits are enriched below; roughly 7.5% of the tested compounds scored in any of these assays. Calls follow the shape of the dose curve; as a rule, active = well fitted curve in the direction sought with a large enough effect; inconclusive = small, poorly fitted or top-dose-only effect, or another doubt; inactive = no such curve, though single readings can be large; an effect the other way counts as inactive or inconclusive.
SMILES,Rab9 prom act,SMN2 splice up,FLuc counter,ELG1 genotoxic,NPC1 promoter act,KinaseGlo FLuc
Cc1ccc(OCCNc2cc(N3CCN(CCO)CC3)ccc2[N+](=O)[O-])cc1C,.,.,24µM,.,.,.
O=C(/C=C/c1ccc(-c2ccccc2[N+](=O)[O-])o1)c1ccc(Br)cc1,.,.,?,.,.,.
O=C(OCC(=O)c1ccc(Cl)s1)c1ccc(CO)cc1,.,/,21.3µM,.,.,/
c1ccc(Cc2nc3ccccc3o2)cc1,.,.,19µM,.,.,.
CCOC(=O)c1sc(NC(=O)C(C)(C)C)cc1C,3.2µM,10µM,12µM,18µM,2.8µM,.
Cc1nn(-c2ccccc2)c(Cl)c1/C=N/Nc1nc2ccccc2[nH]1,0.45µM,/,0.48µM,2.6µM,0.56µM,/
CN(Cc1ccccc1)C(=O)c1cc2c(s1)-c1ccc(Cl)cc1SC2,/,.,.,/,/,/
Cc1cc(C)c2c(=O)n(CC(=O)NCCCN3CCN(c4ccccc4F)CC3)sc2n1,.,.,?,.,.,11µM
O=C(CSc1nnc(NC(=O)c2ccco2)s1)NC1CCCC1,.,.,.,.,.,.
CN(C)c1ccc(/C=C/c2ccc3c4ccccc4ccc3[n+]2-c2ccccc2)cc1,.,.,27µM,.,.,10µM
CCCCN=C1NN=C(c2ccc(C)c(C)c2)CS1,1.6µM,14µM,24µM,.,2.8µM,.
Cc1nc(NC(=O)c2oc3ccccc3c2C)sc1C(=O)N(C)C,2.82µM,10µM,10.7µM,?,?,.
C=CCn1c(C)cc(C(=O)COC(=O)C2CC(=O)N(Cc3ccccc3)C2)c1C (stereo unspecified),.,.,24µM,.,.,.
CC(=O)c1c(C)nn(C(=O)c2cccs2)c1C,.,.,.,.,.,.
Cc1ccccc1C(=O)NNC(=O)CSc1nc(-c2ccccc2)cc(=O)[nH]1,.,.,10.7µM,.,.,.
O=C(Nc1ncn[nH]1)c1cccc(F)c1,.,/,.,.,.,/
Cc1ccc(C(=O)N/N=C/c2cccc(OC(=O)/C=C/c3ccco3)c2)cn1,.,/,12µM,.,.,.
O=C(/C=C/Sc1ccccc1)c1ccc(Cl)cc1,.,.,1.07µM,?,.,.
CC(=O)Cc1nsc(NC(=O)c2ccc(-c3cc(C(F)(F)F)ccc3Cl)o2)n1,.,?,.,.,.,.
COc1ccc(S(=O)(=O)N(CC(=O)NCc2ccncc2)c2cc(C)cc(C)c2)cc1OC,.,/,.,.,.,/
COc1ccc(O)c(C(=O)c2cc(C#N)c(=O)n(-c3ccc(Cl)cc3)c2)c1,.,/,.,.,.,/
Cc1ccc(-c2noc(C3CCCCC3)n2)cc1,?,.,?,?,4µM,.
Nc1ccccc1C(=O)N1O[C@@H]2C=C[C@H]1CC2,/,/,/,.,/,/
Cc1ccc(-c2nc(CCNC(=O)c3ccco3)cs2)cc1,.,/,17µM,.,.,/
NS(=O)(=O)c1ccc(Nc2nc(-c3ccc(O)cc3O)cs2)cc1,.,.,?,?,.,.
SMILES,Rab9 prom act,SMN2 splice up,FLuc counter,ELG1 genotoxic,NPC1 promoter act,KinaseGlo FLuc
O=S(=O)(NCCC1=CCCCC1)c1cccc(S(=O)(=O)N2CCOCC2)c1,.,/,.,.,.,/
CC(C)CC(=O)Nc1nnc(S(=O)(=O)N(CC(C)C)c2ccccc2)s1,/,/,0.849µM,/,/,/
CCOC(=O)Cc1c(C)nc2cc(-c3ccc(Cl)cc3)[nH]n2c1=O,.,.,?,?,.,.
COC(=O)N/N=C(\C)c1ccc(C)c([N+](=O)[O-])c1,.,?,?,.,.,.
CCc1ccc(C(=O)COC(=O)CNC(=O)CNS(=O)(=O)c2ccccc2)cc1,.,/,19µM,.,.,/
COc1ncccc1-c1nnn(-c2ccc(C)cc2)n1,3.2µM,/,4.3µM,9.2µM,3.2µM,/
COc1ccc(CCNC(=O)CSc2nc3sc(C(=O)O)c(C)c3c(=O)[nH]2)cc1OC,.,/,.,.,.,/
Cc1occc1C(=O)NNC(=S)Nc1ccccc1,2.5µM,?,?,?,?,.
CC1=NN(c2ccccc2)C(=O)/C1=C/c1cccc(C)c1,.,/,24µM,.,.,/
N#Cc1c(/N=C/c2ccc(Br)s2)sc2c1CCC2,?,7.94µM,1.9µM,?,?,.
COc1cc2ccccc2cc1C(=O)NCC(c1cccs1)N(C)C (stereo unspecified),?,?,5.36µM,.,2.82µM,.
COc1ccc(NC(=O)COC(=O)CN2C(=O)c3ccccc3C2=O)cc1,.,/,.,.,.,/
COc1ccc2nc(NC(=O)c3cc(C)oc3C)sc2c1,2.8µM,16µM,1.3µM,?,?,13µM
Cc1ccc(/C=C/C(=O)Nn2cnnc2)cc1,.,.,5.4µM,.,.,.
Cc1cc(-c2nc(-c3ccncc3)no2)ccc1[N+](=O)[O-],4µM,/,4.8µM,?,2.2µM,/
COc1cc(C(=O)NC(=S)Nc2ccc3c(c2)C(=O)N(C)C3=O)cc(OC)c1OC,.,.,.,.,.,.
Cc1ccc2oc(=O)n(CCCOc3ccccc3)c2c1,?,.,23.9µM,?,?,.
CCOC(=O)CC(NC(=O)c1cccc2c1C(=O)N(Cc1cccnc1)C2)c1ccc(OC(C)C)cc1 (stereo unspecified),.,/,.,.,.,/
CC(=O)Nc1ccccc1/C=C/c1ccc2c(C)ccc(O)c2n1,.,.,?,.,.,.
O=C(NCc1cccc(Cl)c1)C1CCN(c2nn3cc(-c4ccc(F)cc4)nc3s2)CC1,/,/,.,/,/,/
Cc1ccc(C)c(CN2C(=O)c3ccccc3S(=O)(=O)c3ccc(C(=O)N4CCc5ccccc54)cc32)c1,/,.,.,/,/,/
C[N+](C)(N)Cc1nc(-c2ccc(Cl)cc2)no1,/,.[9.22 µM],/,/,/,.[7.66 µM]
CN1CCN(c2ccc(NC(=O)COc3ccccc3Cl)cc2)CC1,.,.,?,?,.,.
O=C(N/N=C/C=C\c1ccccc1)c1cnccn1,.,.,?,.,.,.
Fc1ccc(N2CCN(c3cnc4ccccc4n3)CC2)cc1,3.5µM,/,11µM,?,2.8µM,/
SMILES,Rab9 prom act,SMN2 splice up,FLuc counter,ELG1 genotoxic,NPC1 promoter act,KinaseGlo FLuc
CCOc1ccc(NS(=O)(=O)c2ccc3[nH]cc(C(=O)NCCOC)c(=O)c3c2)cc1,2µM,12.6µM!,10.7µM!,?,2.51µM,.
CCN(CC(=O)Nc1c(F)cccc1F)C(=O)CSC(=S)N1CCCC1,.,/,.,.,.,/
CCC(C)(C)NC(=O)CN(C(=O)CNS(=O)(=O)c1ccc(F)cc1)c1ccc2c(c1)OCCO2,.,/,.,?,.,/
Cc1ccc(Nc2nnc(SCC(=O)Nc3cccc(S(=O)(=O)NC4=NCCCCC4)c3)s2)cc1,.,.,1.9µM,.,.,.
C/C(Cc1ccccc1)=N\NC(=O)c1ccc(F)cc1,.,.[1.84 µM],.,.,.,.
O=C(Nc1c[nH]c(=O)[nH]c1=O)c1ccccc1Cl,.,/,.,.,.,/
N#C/C(=C\c1ccc(OCc2ccc(C(=O)O)cc2)cc1)C(=O)NCc1ccccc1,.,/,.,.,.,/
CN1CCN(C(=O)c2ccc3c(c2)NC(=O)/C(=C/c2ccccc2)S3)CC1,.,/,.,.[9.26 µM],.,/
CC(=O)Nc1nc(-c2ccc3ccccc3c2)cs1,1.1µM,/,1.3µM,?,0.63µM,/
CC(C)c1ccc(NC(=O)COc2ccc(C3SCCS3)cc2)cc1,.,/,.,.,.,/
